Experimental data taken from PubChem BioAssay (Tox21).
A number with no mark means an inactive call. Records with an inconclusive call do not appear. A call without a number means that no potency is given here. Activity calls are given as the source filed them. Unless noted, calls follow the shape of the full dose curve.

Key:
[1] = Nuclear factor erythroid 2-related factor 2/antioxidant responsive element (Nrf2/ARE) small molecule agonists: qHTS cell viability counter screen in human keratinocytes (AID 1919968; active = well fitted curve in the direction sought with a large enough effect in the repeat runs; an effect the other way counts as inactive or inconclusive; also: nearly all actives have a fitted effect of over 55% in size)
In short: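 HaCaT ARE reporter line, 1,500 cells/well; 5 h settle, 37 C/5% CO2; cpd in DMSO pinned; 23 h exposure; CellTiter-Fluor, 1 h; fluorescence.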

[2] = Nuclear factor erythroid 2-related factor 2/antioxidant responsive element (Nrf2/ARE) small molecule agonists: luciferase reporter gene qHTS assay in human keratinocytes (AID 1919969); also: nearly all actives have a fitted effect of over 35% in size; also: potency is read from the fitted curve at half-maximal effect
[3] = target: Gonadotropin-releasing hormone receptor (Homo sapiens) (UniProt P30968); assay: Human gonadotropin-releasing hormone receptor (GnRHR) small molecule agonists, calcium flux assay in GnRHR-HEK293 cells (AID 1920063); also: nearly all actives have a fitted effect of over 35% in size
In short: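 GnRHR-HEK293, 1500 cells/well, 18 h 37 C/5% CO2; Ca dye 1 h 37 C; cpd pinned (DMSO), agonist mode; kinetic FL 480/540, 3 min, 1 s reads; 15 conc, n=3.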

[4] = target: KiSS-1 receptor (Homo sapiens) (UniProt Q969F8); assay: Human kisspeptin (KISS1R) small molecule agonists, calcium flux assay in KISS1R-HEK293 cells (AID 1920064; active = well fitted curve in the direction sought with a large enough effect in the repeat runs; an effect the other way counts as inactive or inconclusive)
In short: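 Stable human KISS1R HEK293 line; 18 h plating, 37 C/5% CO2; calcium dye 1 h 37 C; compound pin transfer; kinetic fluorescence Ex/Em 480/540, 3 min.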

[5] = G protein-coupled receptor (GPCR) small molecule agonists, calcium flux assay: HEK293 wild type cell line counter screen (AID 1920065)
In short: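 Kinetic fluorescence at Ex/Em 480/540, recorded every second over 3 min, served as the read-out after compound addition. Each compound was tested at 15 concentrations in triplicate on cells pre-loaded with calcium dye for 1 h.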

[6] = p53 small molecule agonists, cell-based qHTS assay with human liver microsomes (AID 1963577);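 also: p53 response element beta-lactamase reporter cells with liver microsomes plus NADPH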
In short: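 HLM-supplemented p53RE-bla reporter assay: 16 h compound exposure at 37 C, microsomes and NADPH each 0.5 mg/mL final, read by fluorescence intensity.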

[7] = p53 small molecule agonists, cell-based qHTS assay with rat liver microsomes (AID 1963578)
In short: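 Quantitative HTS of the Tox21 10K library: p53RE-bla cells, rat liver microsomes plus NADPH at 0.5 mg/mL final each, 16 h at 37 C, beta-lactamase fluorescence detection.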

[8] = p53 small molecule agonists, cell-based qHTS assay with human liver microsomes: qHTS cell viability counter screen (AID 1963579); also: nearly all actives have a fitted effect of over 45% in size
In short: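 Viability of p53RE-bla cells is measured as CellTiter-Glo luminescence following a 16 h, 37 C incubation with compound, liver microsomes from human donors and NADPH.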

[9] = p53 small molecule agonists, cell-based qHTS assay with rat liver microsomes: qHTS cell viability counter screen (AID 1963580); also: nearly all actives have a fitted effect of over 45% in size
In short: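 HCT-116 p53RE-bla, 4,000 cells/well, 5 h pre-incubation; cpd + rat liver microsomes 0.5 mg/mL + NADPH 0.5 mg/mL (final); 16 h, 37 C; CellTiter-Glo, 30 min RT; luminescence.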

[10] = p53 small molecule agonists, cell-based qHTS assay: qHTS cell viability counter screen (AID 1963581); also: nearly all actives have a fitted effect of over 45% in size
In short: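 HCT-116 p53RE-bla cells, 4,000/well, plated 5 h before compound pin transfer; 16 h at 37 C; bla substrate 2 h RT; then CellTiter-Glo, 30 min RT, luminescence.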

[11] = p53 small molecule agonists, cell-based qHTS assay (AID 1963582; active = well fitted activation curve with a large enough effect in the signal ratio in the repeat runs, not every such curve was filed as active; the % refers to the signal ratio; also: potency is read from the fitted curve at half-maximal effect)
In short: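 Reporter line: p53RE-bla. Pre-incubation 5 h, 37 C, 5% CO2; compound (DMSO, pin tool) 16 h, 37 C; B/G FRET substrate 2 h RT; fluorescence intensity read.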

[12] = target: 5-hydroxytryptamine receptor 2A (Homo sapiens) (UniProt P28223); assay: 5-hydroxytryptamine receptor 2A (HTR2A) small molecule antagonists, cell-based qHTS assay (AID 1963586); also: nearly all actives have a fitted effect of over 45% in size; also: potency is read from the fitted curve at half-maximal effect
In short: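 Antagonist-mode intracellular calcium assay: DOI (4 nM) added after 5 min compound pre-incubation at room temperature to dye-loaded HTR2A-CHO cells. Fluorescence followed for 3 min, sampled every second.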

[13] = target: 5-hydroxytryptamine receptor 2A (Homo sapiens) (UniProt P28223); assay: 5-hydroxytryptamine receptor 2A (HTR2A) small molecule agonists, cell-based qHTS assay (AID 1963587); also: nearly all actives have a fitted effect of over 30% in size
In short: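 Kinetic calcium-flux fluorescence (2 min, 1 sec intervals) after compound addition in agonist mode. HTR2A-CHO cells were cultured 18 h, then dye-loaded 1 h at 37 C.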

[14] = target: Muscarinic acetylcholine receptor M1 (Homo sapiens) (UniProt P11229); assay: Cholinergic receptor muscarinic 1 (CHRM1) small molecule antagonists, cell-based qHTS assay (AID 1963588); also: nearly all actives have a fitted effect of over 40% in size; also: potency is read from the fitted curve at half-maximal effect
In short: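 CHRM1-CHO calcium-flux assay, antagonist mode. Cells were seeded 18 h, dye-loaded 1 h at 37 C and given compound for 5 min at RT, then acetylcholine was added at 50nM. FDSS fluorescence was read 3 min; 15 concentrations, three runs.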

[15] = target: Muscarinic acetylcholine receptor M1 (Homo sapiens) (UniProt P11229); assay: Cholinergic receptor muscarinic 1 (CHRM1) small molecule agonists, cell-based qHTS assay (AID 1963589); also: nearly all actives have a fitted effect of over 35% in size
In short: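 Human M1 in stable CHO line; 18 h plating, 1 h dye load 37 C; cpd added (agonist mode); Ca2+ fluorescence kinetic read, 1 s intervals; 15 conc, 3 runs.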

[16] = target: Beta-2 adrenergic receptor (Homo sapiens) (UniProt P07550); assay: Adrenergic beta2 receptor (ADRB2) small molecule antagonists, cell-based qHTS assay (AID 1963592); also: series mostly up to about 92 µM; nearly all actives have a fitted effect of over 50% in size
In short: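 Cells (CHO, stable ADRB2 overexpression) incubated 18-20hr at 37C; compounds added from DMSO; agonist mix (1nM isoproterenol, 100uM IBMX, 25uM Ro-20-1724) added; 0.5hr RT; d2-cAMP and anti-cAMP-cryptate added; 1hr RT; 665/615 nm read.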

[17] = target: D(2) dopamine receptor (Homo sapiens) (UniProt P14416); assay: Dopamine D2 receptor (DRD2) small molecule agonists, cell-based qHTS assay (AID 1963594); also: nearly all actives have a fitted effect of over 35% in size
In short: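 cAMP accumulation in DRD2-HEK293 cells measured by HTRF after 1 h detection; compounds added 10 min before NKH477 (200nM […]) forskolin-analogue stimulation, 30 min at room temperature, with Ro20-1724 present at 0.1 mM final.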

[18] = cAMP Responsive Elements (CRE) small molecule antagonists, cell-based qHTS assay (AID 1963591; active = well fitted inhibition curve with a large enough effect in the signal ratio in the repeat runs, not every such curve was filed as active; the % refers to the signal ratio)
In short: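 Beta-lactamase reporter read by FRET substrate (LiveBLAzer B/G) after 2 h at room temperature. CRE-bla HEK293T cells had received compound plus 0.25 uM (final) NKH477 for 3 h at 37 °C.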

[19] = target: D(2) dopamine receptor (Homo sapiens) (UniProt P14416); assay: Dopamine D2 receptor (DRD2) small molecule antagonists, cell-based qHTS assay (AID 1963595; active = well fitted inhibition curve with a large enough effect in the signal ratio in the repeat runs, with a control signal flat; the % refers to the signal ratio)
In short: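 Stable D2 receptor HEK293 line, 24 h after seeding. Compound preincubated 10 min, then quinpirole (12 nM) with forskolin analogue NKH477 (200 nM), 30 min, room temperature. Detection by time-resolved FRET of cAMP.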

[20] = cAMP Responsive Elements (CRE) small molecule agonists, cell-based qHTS assay (AID 1963590)
In short: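 HEK 293T CRE-bla, 2,000 cells/well, 18 h preincubation 37 C/5% CO2; cpds (DMSO) pinned, 3 h; LiveBLAzer B/G FRET substrate, 2 h RT.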

Beta-2 adrenergic receptor (Homo sapiens), sequence (P07550 whole entry, looked up): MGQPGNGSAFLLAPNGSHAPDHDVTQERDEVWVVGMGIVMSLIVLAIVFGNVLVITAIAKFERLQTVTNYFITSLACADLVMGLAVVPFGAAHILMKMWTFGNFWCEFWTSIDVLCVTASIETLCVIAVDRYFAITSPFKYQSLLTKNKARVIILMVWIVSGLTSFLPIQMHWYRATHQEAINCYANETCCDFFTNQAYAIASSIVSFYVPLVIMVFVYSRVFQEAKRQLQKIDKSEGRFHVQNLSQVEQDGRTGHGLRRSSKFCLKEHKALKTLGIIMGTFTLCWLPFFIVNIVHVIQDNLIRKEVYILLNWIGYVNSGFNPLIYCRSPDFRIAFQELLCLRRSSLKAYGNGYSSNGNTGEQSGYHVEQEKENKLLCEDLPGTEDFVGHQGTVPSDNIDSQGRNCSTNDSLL
KiSS-1 receptor (Homo sapiens), sequence (Q969F8 whole entry, looked up): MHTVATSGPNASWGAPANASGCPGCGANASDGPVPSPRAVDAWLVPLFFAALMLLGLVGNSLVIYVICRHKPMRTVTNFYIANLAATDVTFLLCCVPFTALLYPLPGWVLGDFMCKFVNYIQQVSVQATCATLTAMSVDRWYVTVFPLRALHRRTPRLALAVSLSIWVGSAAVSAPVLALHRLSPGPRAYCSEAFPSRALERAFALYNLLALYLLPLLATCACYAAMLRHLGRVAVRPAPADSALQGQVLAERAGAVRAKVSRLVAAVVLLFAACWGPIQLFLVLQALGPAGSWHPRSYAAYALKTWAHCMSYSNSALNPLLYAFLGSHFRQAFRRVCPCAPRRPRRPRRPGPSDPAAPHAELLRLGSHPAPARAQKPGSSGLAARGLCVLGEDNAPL
5-hydroxytryptamine receptor 2A (Homo sapiens), sequence (P28223 whole entry, looked up): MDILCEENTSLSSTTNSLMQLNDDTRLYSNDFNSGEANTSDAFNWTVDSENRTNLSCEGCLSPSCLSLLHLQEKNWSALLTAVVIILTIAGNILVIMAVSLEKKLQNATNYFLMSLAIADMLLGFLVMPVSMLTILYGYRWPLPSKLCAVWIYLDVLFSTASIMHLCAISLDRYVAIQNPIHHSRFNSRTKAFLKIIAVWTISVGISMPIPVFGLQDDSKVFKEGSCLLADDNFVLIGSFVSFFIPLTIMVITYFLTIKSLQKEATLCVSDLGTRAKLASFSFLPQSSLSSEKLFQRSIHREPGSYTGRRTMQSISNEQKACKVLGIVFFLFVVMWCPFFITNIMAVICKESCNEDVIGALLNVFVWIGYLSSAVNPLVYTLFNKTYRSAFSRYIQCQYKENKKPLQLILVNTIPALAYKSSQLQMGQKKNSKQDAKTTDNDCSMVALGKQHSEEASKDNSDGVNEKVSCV
D(2) dopamine receptor (Homo sapiens), sequence (P14416 whole entry, looked up): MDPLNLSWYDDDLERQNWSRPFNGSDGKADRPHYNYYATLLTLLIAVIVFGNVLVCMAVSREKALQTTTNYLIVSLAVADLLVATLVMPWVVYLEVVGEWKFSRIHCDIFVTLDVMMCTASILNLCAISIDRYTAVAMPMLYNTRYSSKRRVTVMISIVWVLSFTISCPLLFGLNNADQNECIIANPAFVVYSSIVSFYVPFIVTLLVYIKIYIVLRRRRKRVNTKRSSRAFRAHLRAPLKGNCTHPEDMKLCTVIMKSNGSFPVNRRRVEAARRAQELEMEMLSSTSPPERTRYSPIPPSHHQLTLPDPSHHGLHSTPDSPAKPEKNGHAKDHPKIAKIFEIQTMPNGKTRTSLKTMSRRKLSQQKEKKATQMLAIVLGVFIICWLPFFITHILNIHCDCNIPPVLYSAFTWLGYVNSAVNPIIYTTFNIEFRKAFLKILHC
Muscarinic acetylcholine receptor M1 (Homo sapiens), sequence (P11229 whole entry, looked up): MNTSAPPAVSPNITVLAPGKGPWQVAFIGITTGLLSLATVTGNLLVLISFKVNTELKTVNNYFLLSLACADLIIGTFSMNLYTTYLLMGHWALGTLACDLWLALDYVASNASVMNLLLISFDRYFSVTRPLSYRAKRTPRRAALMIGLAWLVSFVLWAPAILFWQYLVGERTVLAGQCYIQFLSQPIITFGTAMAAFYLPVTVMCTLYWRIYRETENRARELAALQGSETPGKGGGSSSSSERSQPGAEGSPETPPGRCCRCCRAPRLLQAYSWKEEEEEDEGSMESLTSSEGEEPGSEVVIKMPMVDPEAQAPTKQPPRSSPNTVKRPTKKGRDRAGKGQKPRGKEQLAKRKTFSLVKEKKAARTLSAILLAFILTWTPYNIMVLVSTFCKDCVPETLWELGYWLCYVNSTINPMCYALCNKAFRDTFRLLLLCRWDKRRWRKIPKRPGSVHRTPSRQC
Gonadotropin-releasing hormone receptor (Homo sapiens), sequence (P30968 whole entry, looked up): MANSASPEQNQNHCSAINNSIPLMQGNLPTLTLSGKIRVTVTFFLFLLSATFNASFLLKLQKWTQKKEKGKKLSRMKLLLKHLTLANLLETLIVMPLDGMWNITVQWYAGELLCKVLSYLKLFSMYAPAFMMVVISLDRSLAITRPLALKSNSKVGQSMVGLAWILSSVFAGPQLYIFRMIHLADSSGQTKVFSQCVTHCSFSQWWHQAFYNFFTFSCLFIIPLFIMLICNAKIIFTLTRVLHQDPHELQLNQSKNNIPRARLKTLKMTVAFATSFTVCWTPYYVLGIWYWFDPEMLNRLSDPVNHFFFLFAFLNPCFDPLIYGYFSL

Compound	Potency [1]	Potency [2]	Potency [3]	outcome [4]	outcome [5]	Potency [6]	Potency [7]	Potency [8]	Potency [9]	Potency [10]	Potency [11]	Potency [12]	Potency [13]	Potency [14]	Potency [15]	Potency [16]	Potency [17]	Potency [18]	Potency [19]	Potency [20]
COC[C@H](c1ccc(C(F)(F)F)cc1)N1CCN(C2(C)CCN(C(=O)c3c(C)ncnc3C)CC2)C[C@H]1C	inactive	inactive	inactive	inactive	inactive	inactive	inactive	inactive	inactive	inactive	inactive	inactive	inactive	5.16 µM (active)	inactive	inactive	inactive			
O=C(CO)[C@@H](O)[C@H](O)[C@@H](O)CO	inactive	inactive	inactive	inactive	inactive	inactive	inactive	inactive	inactive	inactive	inactive	inactive	inactive	inactive	inactive	inactive	inactive	inactive		
Cc1ccc(S)cc1	inactive	24.3 µM (active)	inactive	inactive	inactive	inactive	inactive	inactive	inactive	inactive	inactive	42.1 µM (active)	inactive	inactive	inactive	inactive	inactive		inactive	
Cc1cc(O)c2c(c1)C(=O)c1cccc(O)c1C2=O	inactive	8.43 µM (active)	inactive	inactive	inactive	inactive	inactive	inactive	inactive	inactive	inactive	inactive	inactive	inactive	inactive	inactive	inactive	inactive	inactive	
O=C(O)C(Cc1cc(I)c(O)c(I)c1)c1ccccc1 (stereo not given)	inactive	inactive	inactive	inactive	inactive	inactive	inactive	inactive	inactive	inactive	inactive	inactive	inactive	inactive	inactive	inactive	inactive	inactive		
CCC(=O)c1cccc(Cl)c1	inactive	inactive	inactive	inactive	inactive	inactive	inactive	inactive	inactive	inactive	inactive	inactive	inactive	inactive	inactive	inactive			inactive	inactive
CCOC(=O)CC#N	inactive	inactive	inactive	inactive	inactive	inactive	inactive	inactive	inactive	inactive	inactive	inactive	inactive	inactive	inactive	inactive	inactive	inactive	inactive	
CC(C)COC(=O)COc1cc(Cl)c(Cl)cc1Cl	inactive	inactive	inactive	inactive	inactive	inactive	inactive	inactive	inactive	inactive	inactive	inactive	inactive	inactive	inactive	inactive	inactive	inactive	inactive	
CNC(=O)c1ccccc1	inactive	inactive	inactive	inactive	inactive	inactive	inactive	inactive	inactive	inactive	inactive	inactive	inactive	inactive	inactive		inactive		inactive	inactive
COC(=O)C1=C(C)NC(C)=C(C(=O)OC(C)(C)CN(C)CCC(c2ccccc2)c2ccccc2)C1c1cccc([N+](=O)[O-])c1 (stereo not given)	inactive	inactive	inactive	inactive	inactive	inactive	inactive	inactive	inactive	inactive	inactive	inactive	inactive	6.5 µM (active)	inactive	inactive	inactive	inactive		
COC(=O)CC#N	inactive	inactive	inactive	inactive	inactive	inactive	inactive	inactive	inactive	inactive	inactive	inactive	inactive	inactive	inactive	inactive	inactive	inactive	inactive	
Cc1ccsc1C(=CCCN1CCC[C@@H](C(=O)O)C1)c1sccc1C	inactive	inactive	inactive	inactive	inactive	inactive	inactive	inactive	inactive	inactive	0.5 µM (active)	inactive	inactive	inactive	inactive	inactive	inactive		inactive	
CCOc1ccccc1O	inactive	inactive	inactive	inactive	inactive	inactive	inactive	inactive	inactive	inactive	inactive	inactive	inactive	inactive	inactive	inactive	inactive	inactive	inactive	
Cc1nc(C2CCCCC2)c(-c2ccc(S(N)(=O)=O)c(F)c2)o1	inactive	inactive	inactive	inactive	inactive	inactive	inactive	inactive	inactive	inactive	inactive	inactive	inactive	inactive	inactive	inactive	inactive		inactive	
O=C(O)c1ccccc1NCCc1ccccc1	inactive	inactive	inactive	inactive	inactive	inactive	inactive	inactive	inactive	inactive	inactive	inactive	inactive	inactive	inactive	inactive	inactive	inactive	inactive	
